The results in this text go back to PubChem BioAssay (Tox21).

SMILES strings stand for the structures. Inconclusive results are not listed. Calls of active or inactive are those of the source. Unless noted, calls come from the whole dose curve.

Experiment [1] can be described thus: Nuclear factor erythroid 2-related factor 2/antioxidant responsive element (Nrf2/ARE) small molecule agonists: qHTS cell viability counter screen in human keratinocytes (AID 1919968; active = well fitted curve in the direction sought with a large enough effect in the repeat runs; an effect the other way counts as inactive or inconclusive; note: nearly all actives have a fitted effect of over 55% in size; note: potency is the fitted concentration of half-maximal effect). In a few lines: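 Measured as CellTiter-Fluor fluorescence, this readout tracks cytotoxicity in the same wells as the ARE-luciferase screen. HaCaT reporter cells (1,500/well) received compounds after a 5 h pre-incubation and were exposed for 23 h.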
On the technique in general: In qHTS, concentration-response curves come from the screen itself.

The nature of experiment [2]: Nuclear factor erythroid 2-related factor 2/antioxidant responsive element (Nrf2/ARE) small molecule agonists: luciferase reporter gene qHTS assay in human keratinocytes (AID 1919969). Note: nearly all actives have a fitted effect of over 35% in size. For orientation: Reporter assays use an easily measured gene product as a stand-in for the process of interest.
Experiment [3] concerns the target Gonadotropin-releasing hormone receptor (Homo sapiens) (UniProt P30968). The experiment in a line: Human gonadotropin-releasing hormone receptor (GnRHR) small molecule agonists, calcium flux assay in GnRHR-HEK293 cells (AID 1920063). Note: nearly all actives have a fitted effect of over 35% in size. Note: potency is the fitted concentration of half-maximal effect. In a few lines: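 Fluorescence kinetics (480 nm excitation, 540 nm emission; 3 min, 1 s steps) report calcium mobilisation in human GnRHR-HEK293 cells in agonist mode. Dye incubation: 1 h, 37 C.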

Experiment [4] addresses KiSS-1 receptor (Homo sapiens) (UniProt Q969F8). The experiment is described as follows: Human kisspeptin (KISS1R) small molecule agonists, calcium flux assay in KISS1R-HEK293 cells (AID 1920064; active = well fitted curve in the direction sought with a large enough effect in the repeat runs; an effect the other way counts as inactive or inconclusive). In a few lines: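 Measures KISS1R agonism through calcium-sensitive dye fluorescence in stably transfected HEK293 cells, read for 3 min after pin-tool compound delivery; 15-point titrations in triplicate.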
A general note: Calcium assays in cells follow changes in intracellular calcium, usually with a dye or a luminescent sensor.

A short description of experiment [5]: G protein-coupled receptor (GPCR) small molecule agonists, calcium flux assay: HEK293 wild type cell line counter screen (AID 1920065). In a few lines:
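Readout: fluorescence at 480 nm excitation/540 nm emission, sampled at 1 s intervals for 3 min. Cells had been cultured 18 h, then dye-loaded 1 h at 37 C before compound or ATP addition.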

The nature of experiment [6]: p53 small molecule agonists, cell-based qHTS assay with human liver microsomes: qHTS cell viability counter screen (AID 1963579). Note: nearly all actives have a fitted effect of over 45% in size. In a few lines:
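p53RE-bla cells, 4,000/well, dosed 5 hours after plating, with human liver microsomes (0.5 mg/mL final) plus NADPH (0.5 mg/mL final), 16 hours at 37 C. Viability read as CellTiter-Glo luminescence after 30 min at room temperature.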

Experiment [7] can be described thus: p53 small molecule agonists, cell-based qHTS assay: qHTS cell viability counter screen (AID 1963581). Note: nearly all actives have a fitted effect of over 45% in size. In a few lines:
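In the same plates used for the p53 bla reporter, HCT-116 cells given compounds for 16 h at 37 C received CellTiter-Glo; luminescence was recorded 30 min later at room temperature.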

Experiment [8] deals with 5-hydroxytryptamine receptor 2A (Homo sapiens) (UniProt P28223). The experiment in a line: 5-hydroxytryptamine receptor 2A (HTR2A) small molecule antagonists, cell-based qHTS assay (AID 1963586). Note: nearly all actives have a fitted effect of over 45% in size. Note: potency is the fitted concentration of half-maximal effect. In a few lines: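 Antagonist-mode intracellular calcium assay: DOI (4 nM) added after 5 min compound pre-incubation at room temperature to dye-loaded HTR2A-CHO cells. Fluorescence followed for 3 min, sampled every second.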

For experiment [9] the target is unchanged. The experiment in a line: 5-hydroxytryptamine receptor 2A (HTR2A) small molecule agonists, cell-based qHTS assay (AID 1963587). Note: nearly all actives have a fitted effect of over 30% in size. Note: potency is the fitted concentration of half-maximal effect. In a few lines:
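HTR2A-CHO cells, plated 18 h at 37 C/5% CO2, dye-loaded 1 h at 37 C; compounds in DMSO added by pin tool (agonist mode). Intracellular calcium flux read as kinetic fluorescence on FDSS over 2 min at 1 s intervals.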

For experiment [10], the target named is Muscarinic acetylcholine receptor M1 (Homo sapiens) (UniProt P11229). The experiment is described as follows: Cholinergic receptor muscarinic 1 (CHRM1) small molecule antagonists, cell-based qHTS assay (AID 1963588). Note: nearly all actives have a fitted effect of over 40% in size. In a few lines: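 CHRM1-CHO calcium-flux assay, antagonist mode. Cells were seeded 18 h, dye-loaded 1 h at 37 C and given compound for 5 min at RT, then acetylcholine was added at 50nM. FDSS fluorescence was read 3 min; 15 concentrations, three runs.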

Experiment [11] has the same target. The experiment in a line: Cholinergic receptor muscarinic 1 (CHRM1) small molecule agonists, cell-based qHTS assay (AID 1963589). Note: nearly all actives have a fitted effect of over 35% in size. In a few lines:
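Each compound was tested at 15 concentrations across three independent runs on dye-loaded CHO cells stably expressing human CHRM1, reading intracellular calcium fluorescence kinetically at 1 sec intervals.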

Experiment [12] in a line: cAMP Responsive Elements (CRE) small molecule agonists, cell-based qHTS assay (AID 1963590). In a few lines:
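Cell line: CRE-bla HEK 293T; medium DMEM/10% dialyzed FBS/0.1 mM NEAA/1 mM pyruvate/25 mM HEPES; 3 h compound exposure; beta-lactamase FRET readout after 2 h substrate loading at RT.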

Experiment [13] in a line: cAMP Responsive Elements (CRE) small molecule antagonists, cell-based qHTS assay (AID 1963591; active = well fitted inhibition curve with a large enough effect in the signal ratio in the repeat runs, not every such curve was filed as active; the % refers to the signal ratio). In a few lines: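 Inhibition of NKH477-driven (0.25 uM final) CRE-beta-lactamase signal in HEK293T cells, 3 h compound exposure at 37 °C, detected by FRET substrate fluorescence.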
In experiment [14] the target is Beta-2 adrenergic receptor (Homo sapiens) (UniProt P07550). The experiment in a line: Adrenergic beta2 receptor (ADRB2) small molecule antagonists, cell-based qHTS assay (AID 1963592). Note: nearly all actives have a fitted effect of over 50% in size. Note: potency is the fitted concentration of half-maximal effect. In a few lines: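 Cells (CHO, stable ADRB2 overexpression) incubated 18-20hr at 37C; compounds added from DMSO; agonist mix (1nM isoproterenol, 100uM IBMX, 25uM Ro-20-1724) added; 0.5hr RT; d2-cAMP and anti-cAMP-cryptate added; 1hr RT; 665/615 nm read.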

Experiment [15] shares this target. The experiment is described as follows: Adrenergic beta2 receptor (ADRB2) small molecule agonists, cell-based qHTS assay (AID 1963593).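 Note: CHO cells stably overexpressing human ADRB2.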 In a few lines: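 CHO cells stably over-expressing ADRB2 were plated overnight at 37C, then dosed with compounds plus a stimulation mix containing 100uM IBMX and 25uM Ro-20-1724 for 0.5hr at room temperature. cAMP was measured by HTRF competition, 1hr.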

Experiment [16] deals with D(2) dopamine receptor (Homo sapiens) (UniProt P14416). The experiment is described as follows: Dopamine D2 receptor (DRD2) small molecule agonists, cell-based qHTS assay (AID 1963594). Note: nearly all actives have a fitted effect of over 35% in size. In a few lines:
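HEK293 cells stably expressing DRD2 were cultured 24 h at 37 C, then given Ro20-1724 (0.1 mM final) and compounds for 10 min at room temperature. NKH477 (200nM) was then added for 30 min. cAMP was read by HTRF.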

For experiment [17] the target is unchanged. The experiment in a line: Dopamine D2 receptor (DRD2) small molecule antagonists, cell-based qHTS assay (AID 1963595; active = well fitted inhibition curve with a large enough effect in the signal ratio in the repeat runs, with a control signal flat; the % refers to the signal ratio; note: potency is the fitted concentration of half-maximal effect). In a few lines: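 Readout: HTRF cAMP, cAMP-d2 competing with cellular cAMP for anti-cAMP cryptate, read after 1 h. Cells: DRD2-HEK293. Conditions: 0.1 mM Ro20-1724, 12 nM quinpirole, 200 nM NKH477, 30 min RT.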
Experiment [18] is described as follows: p53 small molecule agonists, cell-based qHTS assay with rat liver microsomes: qHTS cell viability counter screen (AID 1963580). Note: nearly all actives have a fitted effect of over 45% in size. In a few lines:
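In HCT-116 cells carrying a p53 response element-bla reporter, compounds were metabolically activated in situ by rat liver microsomes with NADPH over 16 h. Cell ATP content then served as the cytotoxicity measure.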

Experiment [19] is described as follows: p53 small molecule agonists, cell-based qHTS assay (AID 1963582; active = well fitted activation curve with a large enough effect in the signal ratio in the repeat runs, not every such curve was filed as active; the % refers to the signal ratio). In a few lines: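 Compounds are pin-transferred in DMSO onto p53RE-bla cells and incubated 16 h at 37 C. The B/G FRET beta-lactamase substrate is then applied for 2 h at RT and fluorescence recorded.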

D(2) dopamine receptor (Homo sapiens), sequence (P14416 whole entry, looked up): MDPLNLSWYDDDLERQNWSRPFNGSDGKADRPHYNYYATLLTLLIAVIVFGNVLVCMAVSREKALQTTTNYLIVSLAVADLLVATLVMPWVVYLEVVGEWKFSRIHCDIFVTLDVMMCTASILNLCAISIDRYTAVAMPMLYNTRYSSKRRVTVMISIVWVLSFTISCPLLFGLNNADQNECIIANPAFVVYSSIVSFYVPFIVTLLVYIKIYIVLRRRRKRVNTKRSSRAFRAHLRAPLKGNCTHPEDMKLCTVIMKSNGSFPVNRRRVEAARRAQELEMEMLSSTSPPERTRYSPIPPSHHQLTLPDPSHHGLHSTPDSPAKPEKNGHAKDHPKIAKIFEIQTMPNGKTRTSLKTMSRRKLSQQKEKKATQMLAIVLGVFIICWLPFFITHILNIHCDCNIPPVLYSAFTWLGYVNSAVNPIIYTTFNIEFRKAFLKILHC
Gonadotropin-releasing hormone receptor (Homo sapiens), sequence (P30968 whole entry, looked up): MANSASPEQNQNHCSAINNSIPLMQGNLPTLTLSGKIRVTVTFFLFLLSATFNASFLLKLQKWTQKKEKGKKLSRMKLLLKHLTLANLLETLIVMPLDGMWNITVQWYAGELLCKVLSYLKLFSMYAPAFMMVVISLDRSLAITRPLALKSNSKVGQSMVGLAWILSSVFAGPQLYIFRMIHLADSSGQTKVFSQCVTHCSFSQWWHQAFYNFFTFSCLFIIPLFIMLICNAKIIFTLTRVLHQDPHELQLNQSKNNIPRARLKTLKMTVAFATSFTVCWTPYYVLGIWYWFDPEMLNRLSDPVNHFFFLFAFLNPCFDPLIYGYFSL
KiSS-1 receptor (Homo sapiens), sequence (Q969F8 whole entry, looked up): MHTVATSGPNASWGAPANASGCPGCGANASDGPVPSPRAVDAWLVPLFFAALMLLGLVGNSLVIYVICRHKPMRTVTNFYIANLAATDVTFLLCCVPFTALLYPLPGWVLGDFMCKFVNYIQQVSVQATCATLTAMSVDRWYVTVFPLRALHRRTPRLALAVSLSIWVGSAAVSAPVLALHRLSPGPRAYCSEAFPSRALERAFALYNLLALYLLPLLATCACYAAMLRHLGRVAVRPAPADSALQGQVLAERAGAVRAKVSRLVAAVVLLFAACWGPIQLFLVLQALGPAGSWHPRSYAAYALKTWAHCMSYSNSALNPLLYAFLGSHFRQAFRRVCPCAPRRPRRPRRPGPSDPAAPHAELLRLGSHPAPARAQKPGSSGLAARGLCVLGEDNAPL
5-hydroxytryptamine receptor 2A (Homo sapiens), sequence (P28223 whole entry, looked up): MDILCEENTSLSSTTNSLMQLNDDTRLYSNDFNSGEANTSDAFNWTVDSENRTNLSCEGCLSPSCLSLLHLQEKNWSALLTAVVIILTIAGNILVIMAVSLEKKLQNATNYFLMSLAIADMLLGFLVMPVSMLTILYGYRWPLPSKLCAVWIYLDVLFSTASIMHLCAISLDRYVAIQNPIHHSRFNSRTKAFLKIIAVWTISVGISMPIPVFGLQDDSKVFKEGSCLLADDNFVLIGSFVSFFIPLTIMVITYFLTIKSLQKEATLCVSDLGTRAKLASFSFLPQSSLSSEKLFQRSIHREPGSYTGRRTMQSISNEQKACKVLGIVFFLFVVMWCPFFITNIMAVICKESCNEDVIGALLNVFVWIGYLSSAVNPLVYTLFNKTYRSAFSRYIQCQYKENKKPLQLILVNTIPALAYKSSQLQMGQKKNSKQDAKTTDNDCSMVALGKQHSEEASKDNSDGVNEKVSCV
Muscarinic acetylcholine receptor M1 (Homo sapiens), sequence (P11229 whole entry, looked up): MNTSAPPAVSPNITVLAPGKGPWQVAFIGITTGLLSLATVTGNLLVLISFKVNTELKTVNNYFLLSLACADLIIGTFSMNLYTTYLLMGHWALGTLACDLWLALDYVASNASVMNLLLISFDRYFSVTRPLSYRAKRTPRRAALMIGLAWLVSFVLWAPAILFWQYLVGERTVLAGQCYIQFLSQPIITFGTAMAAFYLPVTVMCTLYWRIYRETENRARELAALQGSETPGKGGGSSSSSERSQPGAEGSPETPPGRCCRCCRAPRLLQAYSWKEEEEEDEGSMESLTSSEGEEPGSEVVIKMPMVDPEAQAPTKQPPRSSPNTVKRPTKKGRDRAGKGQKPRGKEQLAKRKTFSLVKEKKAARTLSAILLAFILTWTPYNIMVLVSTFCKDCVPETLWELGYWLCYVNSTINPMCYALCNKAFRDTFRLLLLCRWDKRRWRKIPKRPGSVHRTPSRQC
Beta-2 adrenergic receptor (Homo sapiens), sequence (P07550 whole entry, looked up): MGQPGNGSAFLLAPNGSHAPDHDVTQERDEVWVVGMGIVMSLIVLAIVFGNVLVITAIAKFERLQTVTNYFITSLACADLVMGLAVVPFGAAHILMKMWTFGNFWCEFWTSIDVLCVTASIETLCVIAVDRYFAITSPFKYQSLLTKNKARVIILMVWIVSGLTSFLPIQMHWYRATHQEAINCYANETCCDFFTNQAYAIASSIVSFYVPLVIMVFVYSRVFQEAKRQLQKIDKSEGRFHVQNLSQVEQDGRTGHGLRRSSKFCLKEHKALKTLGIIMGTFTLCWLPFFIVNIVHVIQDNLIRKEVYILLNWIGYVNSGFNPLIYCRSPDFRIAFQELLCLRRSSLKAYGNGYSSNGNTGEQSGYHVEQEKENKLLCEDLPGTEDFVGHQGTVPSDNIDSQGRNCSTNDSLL

Turning to `NCCc1cc(O)c(O)cc1O`, the Potency entry in experiment [1], in experiment [2], in experiment [3], in [4], in [5] and in experiment [6] was “inactive” each time. For the same molecule, the Potency entry in experiment [7], in experiment [10], in experiment [11], in experiment [12], in experiment [13] and in [14] was “inactive” each time. The Potency result in experiment [15], in [16] and in experiment [17] was “inactive” each time. Further, the Potency was 18.3 µM (active) in experiment [8] and 23.9 µM (active) in [9].

Regarding `CC(Cc1ccc(O)cc1)NCC(O)c1cc(O)cc(O)c1` (stereo not given), the Potency result in experiment [1], in experiment [2], in experiment [4], in [5], in [11] and in experiment [13] was “inactive” in each case. In addition, the results for the Potency in experiment [3] and in experiment [17] were 0.0338 µM (active) and 5.96 µM (active), respectively.

Consider `O=CC=O`, for which the Potency result in experiment [1], in experiment [2], in experiment [3], in experiment [4], in experiment [5] and in [18] was “inactive” each time. The Potency result in experiment [8], in experiment [9], in experiment [11], in experiment [12], in [13] and in experiment [14] was “inactive” each time. Also, the Potency entry in experiment [16] and in experiment [17] was “inactive” each time.

For the molecule `Clc1cc(Cl)c(Cl)c(Cl)c1`, the Potency result in experiment [1], in experiment [2], in experiment [3], in [4], in [5] and in [7] was “inactive” throughout. Moreover, the Potency entry in [8], in experiment [9], in [10], in experiment [11], in [12] and in experiment [13] was “inactive” in each case. For the same molecule, the Potency entry in experiment [14], in [16] and in experiment [17] was “inactive” in each case.

Take `CCSCc1ccccc1OC(=O)NC`: the Potency entry in experiment [1], in [2], in [3], in experiment [4], in experiment [5] and in experiment [18] was “inactive” in each case. For the same molecule, the Potency entry in experiment [7], in experiment [19], in experiment [8], in [9], in experiment [10] and in experiment [11] was “inactive” throughout. Also, the Potency entry in experiment [12], in experiment [13], in experiment [14], in experiment [15], in experiment [16] and in experiment [17] was “inactive” in each case.

Regarding `O=C1NC(=O)C(=O)C(=O)N1`, the Potency result in experiment [1], in experiment [2], in experiment [3], in experiment [4], in [5] and in experiment [18] was “inactive” each time. Further, the Potency result in experiment [7], in experiment [8], in experiment [9], in [10], in experiment [11] and in [12] was “inactive” in each case. The Potency result in [13], in experiment [14], in [15], in experiment [16] and in [17] was “inactive” each time.

For `O=[N+]([O-])c1ccc(F)c([N+](=O)[O-])c1`, the Potency in experiment [1] is 27.6 µM (active). In addition, the Potency result in experiment [2], in experiment [3], in experiment [4], in [5], in [18] and in experiment [7] was “inactive” throughout. Besides, the Potency result in experiment [8], in experiment [9] and in experiment [10] was “inactive” each time.

For `CN(N=O)c1ccc([N+](=O)[O-])cc1`, the Potency entry in experiment [1], in experiment [2], in [3], in experiment [4], in experiment [5] and in experiment [18] was “inactive” throughout. For the same molecule, the Potency result in [7], in [8], in experiment [9], in experiment [10], in experiment [13] and in experiment [14] was “inactive” throughout. The Potency result in [16] and in experiment [17] was “inactive” in each case.

As for `Clc1cccc(SC2CCNCC2)n1`, the Potency result in experiment [1], in [2], in experiment [3], in experiment [4], in experiment [5] and in experiment [11] was “inactive” in each case. In addition, the Potency entry in [12], in experiment [13], in experiment [16] and in experiment [17] was “inactive” in each case. The Potency in experiment [9] was 0.0849 µM (active); in [14] it was 15 µM (active).
